Assay outcomes: PubChem BioAssay, PCMD
FXIa single inh: human FXIa protease inhibitors, primary screen, biochemical, single compound per well. Coagulation factor XI (Homo sapiens), P03951. purified human FXIa, fluorogenic AMC substrate cleavage. inhibition, % at 10 µM. 33,000 tested, 0.3% active;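 active = inhibition above 40% in the primary screen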
FXIIa single: human FXIIa protease inhibitors, primary screen, biochemical, single well; Coagulation factor XII (Homo sapiens), P00748; purified human FXIIa, AMC substrate fluorescence, 2 h; inhibition, % at 10 µM; 33,000 tested, 0.2% active; AID 701, 2007; in the data active = inhibition above about 30%
Target sequence (P00748 20-372 limits assumed): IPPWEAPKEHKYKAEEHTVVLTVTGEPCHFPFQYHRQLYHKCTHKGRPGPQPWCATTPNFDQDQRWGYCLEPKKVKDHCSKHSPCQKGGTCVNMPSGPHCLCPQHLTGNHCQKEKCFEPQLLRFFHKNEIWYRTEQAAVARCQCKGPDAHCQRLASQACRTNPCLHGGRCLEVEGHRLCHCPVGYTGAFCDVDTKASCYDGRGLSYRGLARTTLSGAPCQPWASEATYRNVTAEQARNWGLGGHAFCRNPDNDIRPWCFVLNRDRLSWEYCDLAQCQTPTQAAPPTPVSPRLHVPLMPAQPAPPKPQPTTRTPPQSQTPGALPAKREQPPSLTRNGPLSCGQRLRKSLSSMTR
Target sequence (P00748 373-615 limits assumed): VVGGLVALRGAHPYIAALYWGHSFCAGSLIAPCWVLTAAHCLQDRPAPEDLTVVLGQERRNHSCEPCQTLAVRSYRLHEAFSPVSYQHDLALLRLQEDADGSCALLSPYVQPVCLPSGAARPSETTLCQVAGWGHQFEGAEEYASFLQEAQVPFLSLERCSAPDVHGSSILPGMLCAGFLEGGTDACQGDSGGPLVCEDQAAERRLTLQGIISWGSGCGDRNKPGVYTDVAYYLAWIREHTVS
Numbers stand for hits; i = inactive. Only some compounds are listed: those with a hit (about 0.33% of all), similar ones and a draw of the others.

SMILES	FXIa single inh	FXIIa single
O=C(NCC(F)(F)F)Nc1ccccn1	i	i
CCCCOc1ccc(C(CC(=O)NC)C(=O)O)cc1 (stereo not given)	i	i
O=C(N/C=N/OCc1ccc(Cl)cc1Cl)NOCc1ncc(C(F)(F)F)cc1Cl	i	i
COc1ccc(/C=N/N=C2/NC(=O)C(c3ccccc3)(c3ccccc3)S2)cc1	i	i
Cc1ccc(C2=N/C(=C\c3cccs3)C(=O)N2Nc2ccccc2)cc1	i	i
Cc1cccc(N2CCN(CC(=O)Nc3ccc(-n4cnnn4)cc3)CC2)c1C	40.8	i
COC(=O)CSc1nnc(C)n1-c1ccc(C)cc1	i	i
O=C(C1CCC1)N(CCc1ccccc1)Cc1nc2ccccc2c(=O)[nH]1	i	34.1
COC(=O)COc1cccc2c(=O)n(CC(=O)N3CCCc4ccccc43)ccc12	i	i
Cc1cccc(OCc2nc(C)cc(=O)[nH]2)c1	i	i
O=C(Nc1ccc(-n2cnnn2)cc1)C1CCCCC1	i	i
Cc1onc(-c2c(Cl)cccc2Cl)c1C(=O)n1nnc2ccccc21	i	i
CCN(C(=O)c1cc2cc(OC)ccc2oc1=O)c1cccc(C)c1	i	i
Cc1cnc(C(=O)OCC(=O)NCc2ccccc2)cn1	41.2	i
O=C(c1cccc2ccccc12)n1nnc2ccccc21	48.2	i
CCN1C(=O)N(c2ccc(Cl)cc2)C(C)=CC1(C)C	i	i
Cc1nnc(N2CCN(C)CC2)c2nn(-c3ccc(Cl)cc3)c(C)c12	i	i
CCOC(=O)C1(C(F)(F)F)N=C(c2cccnc2)OC(N2CCOCC2)=N1 (stereo not given)	i	i
COC(=O)C(Cc1c[nH]c2ccccc12)NC(C)=O (stereo not given)	102.7	i
Cc1cc(=O)n(CNC(=O)c2ccccc2)c(=S)[nH]1	i	i
O=C(Nn1c(=O)[nH]c2ccccc2c1=O)c1ccco1	i	i
CCc1c(O)nc(SCC(=O)NC(C)(C)C)n(-c2ccccc2)c1=O	43	i
Cc1ccc(CC2CC(=O)N(c3nc4ccccc4n3C)C2=O)cc1 (stereo not given)	i	i
O=C(NCc1ccccc1)C1CCCN(S(=O)(=O)c2cccc3nonc23)C1 (stereo not given)	61	i
COc1cc(/C=C(/C(=O)c2cccs2)c2nc3ccccc3[nH]2)cc(OC)c1O	i	i
SMILES	FXIa single inh	FXIIa single
COC(=O)c1[nH]c2ccc(Br)cc2c1NC(=O)CN1CCCc2ccccc21	45	i
CCOc1ccc(S(=O)(=O)NCc2ccc(OC)cc2)c2cccnc12	62.0	i
CN(C)CCCn1c(-c2ccccc2)nc(=S)c2c1CCCC2	i	i
Cc1ccc(C(=O)NC(Cc2c[nH]c3ccccc23)C(=O)O)cc1 (stereo not given)	i	i
OCCCn1c(-c2ccccc2)nc(=S)c2c1CCCC2	43	i
CCCCOc1ccc(-c2nc(=S)[nH][nH]2)cc1	i	i
O=C(Nc1nc2n(n1)C(c1ccccc1)C=C(c1ccccc1)N2)c1ccco1 (stereo not given)	i	i
CCOC(=O)N1CCN(C/C(C)=C/c2ccccc2)CC1	i	31.0
CCCCCc1c(O)nc(SCC(=O)O)[nH]c1=O	i	i
O=C(CN(C1CCCCC1)S(=O)(=O)c1ccc(Cl)cc1)N1CCOCC1	i	i
O=C(c1ccccc1)N1CCCC(c2nc3c(nnn3Cc3ccccc3)c(=O)[nH]2)C1 (stereo not given)	i	37
CCOC(=O)c1[nH]c2ccc(Cl)cc2c1-c1ccccc1	i	i
NC(=S)NNc1cc(Cl)cc(Cl)c1	i	i
O=C(c1ccccn1)N(Cc1ccco1)C1(C(=O)NC2CCCC2)CCCCC1	i	i
O=C(CN(CC1CCCO1)C(=O)CCC(=O)Nc1nccs1)NCc1ccccc1 (stereo not given)	i	i
COC(=O)c1ccc(COc2ccc3c4c(c(=O)oc3c2)CCC4)o1	i	i
CCn1nc(CC(=O)Nc2nnc(CC(=O)N3CCOCC3)s2)c2ccccc2c1=O	i	i
COc1ccc(C(=O)n2nc(-c3ccccc3)nc2N)cc1OC	i	62.4
COc1cccc(-c2nc3ccccc3c(=O)o2)c1	i	30
Nc1nc(SCc2c(F)cccc2Cl)[nH]c(=O)c1-c1ccccc1	i	i
CCCC(=O)N(CCc1ccc(OC)cc1)Cc1nc2ccccc2c(=O)[nH]1	i	i
O=c1c(-c2cc3ccccc3o2)[n+]([O-])c2ccccc2n1OCc1ccccn1	40.2	i
Cc1ccc(OCc2nnc(SCC(=O)NC3CCCCC3)n2C)cc1	i	i
Cc1ccc(CC(=O)Nc2ccccc2N2CCOCC2)cc1C	i	i
O=C(Oc1ccc2c(=O)c(Cl)coc2c1)c1cccnc1	58.8	i
SMILES	FXIa single inh	FXIIa single
Cc1cc(C(=O)CSc2nnc(-c3cccnc3)n2-c2ccccc2F)c(C)n1CC1CCCO1 (stereo not given)	i	i
CCOC(=O)c1[nH]c2ccc(OC)cc2c1NC(=O)CN1CCc2ccccc2C1	i	i
Cc1ccc(-c2csc(N3CCC(NS(=O)(=O)c4ccc5c(c4)OCCO5)CC3)n2)cc1	58.8	i
Cc1ccc(C)c(Cn2c(CN(C)Cc3ccccc3)nc3c2c(=O)n(C)c(=O)n3C)c1	i	i
Cc1cc(NC(=O)C(C)C)ncc1NC(=O)Cc1ccccc1	i	38
CC(C)CNS(=O)(=O)c1ccc2c(c1)OCCO2	i	i
O=C(C1CCCCC1)N1CCCC(c2nc3c(nnn3Cc3ccccc3)c(=O)[nH]2)C1 (stereo not given)	i	i
Cc1sc2ncnc(NCC(C)(C)N3CCOCC3)c2c1C	i	i
CNC(=O)COC(=O)c1[nH]c(C)c(C(C)=O)c1C	46.1	i
O=c1c(-c2ccco2)[n+]([O-])c2ccccc2n1OCc1ccccc1	i	i
COC(=O)c1sc(NC(=O)CSc2nncs2)c(C(=O)OC)c1C	i	i
Cc1ccc(S(=O)(=O)C/N=C(/NC(=S)N(c2ccccc2)c2ccccc2)c2ccccc2)cc1	i	i
CCC(C)(C(=O)NC1CCCC1)N(C(=O)c1ccccn1)c1ccc(C)cc1 (stereo not given)	i	i
O=c1[nH]c(SCc2n[nH]c(=S)n2-c2ccccc2)nc2sc3c(c12)CCC3	i	i
CCOc1cccc(C(=O)Nc2ccc3oc(Cc4ccc(Cl)cc4)nc3c2)c1	i	i
Cc1ccc(NS(=O)(=O)c2ccc(OCC(=O)N3CCOCC3)cc2)cc1	99	i
O=C(Nc1ccc2nc(-c3ccccn3)[nH]c2c1)C1CCCCC1	i	i
CCOc1cc(C2NC(=O)NC(C)=C2C(C)=O)cc(Cl)c1OCC(=O)O (stereo not given)	i	i
Cn1c(SCC(=O)NC2CCCCC2)nnc1-c1cccc(N)c1	40.4	i
COc1ccc(CC(=O)NCc2ccc3c(c2)OCO3)cc1	53.0	i
CCOc1ccc(S(=O)(=O)Nc2ccccn2)c2ccccc12	i	i
COc1ccc(CCNC(=O)COC(=O)c2cnc(C)cn2)cc1	i	i
O=C1[O][Bi][O]c2ccccc21	i	i
Cc1ccc(N(C(=O)c2ccccn2)C2(C(=O)NC3CCCC3)CCCCC2)cc1	42.5	i
CCOC(=O)N=S(=O)(Oc1ccc([N+](=O)[O-])cc1)c1ccccc1 (stereo not given)	44	i
CC(C)c1nc2ccc(NC(=O)C3CCCCC3)cc2[nH]1	104.4	i
COc1cc(/C=c2\sc3n(c2=O)C(c2ccccc2)C(c2ccccc2)=NN=3)ccc1O (stereo not given)	i	i
O=C(Oc1ccc2c3c(c(=O)oc2c1)CCC3)c1ccco1	i	53.8
